Measured values from PubChem BioAssay AID492989 (National Center for Advancing Translational Sciences (NCATS), 2010).
Calls of active or inactive are those of the source.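 Rule for the calls: active = clear inhibition seen at one or more tested concentrations; inactive = basal response, no inhibition.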

Target: Tyrosyl-DNA phosphodiesterase 1 (Homo sapiens) (UniProt Q9NUW8)
Test: Gel-Based Assay for Inhibitors of Tyrosyl-DNA Phosphodiesterase (TDP1)
Details: recombinant TDP1, 32P-DNA substrate gel cleavage
Description: Assay Overview: Human tyrosyl-DNA phosphodiesterase I (Tdp1) is a rational anticancer target because this enzyme is involved in the repair of DNA lesions created by the trapping of human DNA topoisomerase I (Top1) following treatment by anticancer agents such as camptothecins. Recombinant Tdp1 was expressed and purified from E. coli in the laboratory (Anthony et al, Nucleic Acids Research, 2007, Vol. 35, 4474-4484). See below for assay protocol. NIH Molecular Libraries Probe Production Network [MLPCN] NIH Chemical Genomics Center [NCGC] Assay Provider: Yves Pommier and Christophe Marchand, National Cancer Institute
5'-32P-labeled DNA substrate (1 nmol/L; N14Y; 5'-GATCTAAAAGACTT-pY-3') was incubated with 0.2 nmol/L recombinant Tdp1 in the absence or presence of inhibitor for 15 min at room temperature in an assay buffer containing 1X PBS, pH 7.4, 80 mmol/L KCl and 0.01% Tween-20. Reactions were terminated by the addition of 1 volume of gel loading buffer [99.5% (v/v) formamide, 5 mmol/L EDTA, 0.01% (w/v) xylene cyanol, and 0.01% (w/v) bromophenol blue]. Samples were subjected to a 16% denaturing PAGE and gels were exposed after drying to a PhosphorImager screen (GE Healthcare). Gel images were scanned using a Typhoon 8600 (GE Healthcare) and densitometric analyses were performed using the ImageQuant software (GE Healthcare).

Tyrosyl-DNA phosphodiesterase 1 (Homo sapiens), sequence (Q9NUW8 whole entry, looked up): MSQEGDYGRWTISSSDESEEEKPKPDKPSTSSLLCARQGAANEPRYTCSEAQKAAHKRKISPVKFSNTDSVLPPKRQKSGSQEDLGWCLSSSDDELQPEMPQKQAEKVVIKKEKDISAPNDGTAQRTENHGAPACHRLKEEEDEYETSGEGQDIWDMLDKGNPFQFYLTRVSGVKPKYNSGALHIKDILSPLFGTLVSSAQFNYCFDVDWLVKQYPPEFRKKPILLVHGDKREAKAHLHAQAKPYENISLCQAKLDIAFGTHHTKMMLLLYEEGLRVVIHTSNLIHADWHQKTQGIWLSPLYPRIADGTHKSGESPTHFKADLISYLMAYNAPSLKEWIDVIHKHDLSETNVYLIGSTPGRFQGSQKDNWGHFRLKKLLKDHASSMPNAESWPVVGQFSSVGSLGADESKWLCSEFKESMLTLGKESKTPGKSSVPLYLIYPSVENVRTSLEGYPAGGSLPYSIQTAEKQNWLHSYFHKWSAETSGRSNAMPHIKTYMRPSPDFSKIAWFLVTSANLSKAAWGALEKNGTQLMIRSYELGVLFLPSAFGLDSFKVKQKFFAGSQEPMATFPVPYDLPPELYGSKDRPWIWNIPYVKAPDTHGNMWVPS

SMILES	outcome	Potency
O=c1c2ccccc2nc2sc(Nc3ccc(F)cc3)nn12	inactive	
O=c1c2ccccc2nc2sc(Nc3cccc(-c4ccncc4)c3)nn12		11 µM (active)
CN(c1ccc2c(c1)CCC2)c1nn2c(=O)c3ccccc3nc2s1	inactive	
CN(C)c1ccc2c(=O)n3nc(Nc4ccc5c(c4)CCC5)sc3nc2c1	inactive	
O=c1c2ccccc2nc2sc(Nc3ccccc3)nn12		100 µM (active)
O=c1c2ccc(C(F)(F)F)cc2nc2sc(Nc3ccc4c(c3)CCC4)nn12		12 µM (active)
Nc1ccc2c(=O)n3nc(Nc4ccc5c(c4)CCC5)sc3nc2c1	inactive	
O=c1c2ccccc2nc2sc(Nc3cccc(C(F)(F)F)c3)nn12	inactive	
CN1CCN(c2cccc(Nc3nn4c(=O)c5ccccc5nc4s3)c2)CC1	inactive	
Cc1cccc(Nc2nn3c(=O)c4ccccc4nc3s2)c1		10 µM (active)
O=c1c2ccc([N+](=O)[O-])cc2nc2sc(Nc3ccc4c(c3)CCC4)nn12		37 µM (active)
COc1cccc(Nc2nn3c(=O)c4ccccc4nc3s2)c1		100 µM (active)
O=c1c2ccccc2nc2sc(Nc3cccc4ccccc34)nn12		14 µM (active)
O=c1c2ccccc2nc2sc(Nc3ccc4c(c3)CNC4)nn12		100 µM (active)
O=c1c2ccccc2nc2sc(Nc3cccc(Br)c3)nn12	inactive	
CC(C)(C)NS(=O)(=O)c1cccc(Nc2nn3c(=O)c4ccccc4nc3s2)c1		34 µM (active)
CCc1cccc(Nc2nn3c(=O)c4ccccc4nc3s2)c1	inactive	
Cc1ccc(Nc2nn3c(=O)c4ccccc4nc3s2)cc1C		10 µM (active)
O=c1c2ccccc2nc2sc(Nc3ccc4c(c3)CCC4)nn12		2.5 µM (active)
O=c1c2ccccc2nc2sc(Nc3ccc4c(c3)OCO4)nn12		12 µM (active)
O=c1c2ccccc2nc2sc(Nc3cccc(Cl)c3)nn12		7.4 µM (active)
CC(C)N1Cc2ccc(Nc3nn4c(=O)c5ccccc5nc4s3)cc2C1		22 µM (active)
O=c1c2ccccc2nc2sc(Nc3ccc(Br)cc3)nn12	inactive	
O=c1c2ccc(Br)cc2nc2sc(Nc3ccc4c(c3)CCC4)nn12		1.1 µM (active)
COc1ccc2c(=O)n3nc(Nc4ccc5c(c4)CCC5)sc3nc2c1		11 µM (active)
